Inconclusive results are not listed. Unmarked numbers belong to inactive results. Active and inactive are the calls of the source. Calls come from the whole dose curve.
Assay: Confirmatory qHTS for inhibitors of MERS-S pseudo-typed particle cell entry
Conditions: MERS-S pseudotyped particle entry, luciferase reporter; series mostly up to 57.1 µM

Compound | Potency | activity change, negative = inhibition
C[C@@H](c1nc(-c2ccc(C#N)cc2)cs1)[C@](O)(Cn1cncn1)c1cc(F)ccc1F | 5.41 µM (active) | 
C=C1c2c(Cl)ccc(O)c2C(O)=C2C(=O)[C@@]3(O)C(O)=C(C(N)=O)C(=O)[C@@H](N(C)C)[C@@H]3[C@@H](O)[C@H]12 | 19.2 µM (active) | 
COc1ccc(Cc2nccc3cc(OC)c(OC)cc23)cc1OC | 4.82 µM (active) | 
CCCCCCCCCCCCOCCOCCOCCOCCOCCOCCOCCOCCOCCO | 7.64 µM (active) | 
O=c1c(C2CC(c3ccc(-c4ccc(Br)cc4)cc3)Cc3ccccc32)c(O)sc2ccccc12 (stereo not drawn) | 9.61 µM (active) | 
COc1cc2nccc(Oc3ccc(NC(=O)C4(C(=O)Nc5ccc(F)cc5)CC4)cc3)c2cc1OC | 12.1 µM (active) | 
CN1CCC[C@@H]1CCO[C@](C)(c1ccccc1)c1ccc(Cl)cc1 | 7.64 µM (active) | 
COc1cc([C@@H]2c3cc4c(cc3C(O[C@@H]3O[C@@H]5CO[C@@H](c6cccs6)OC5[C@H](O)[C@H]3O)C3COC(=O)[C@@H]32)OCO4)cc(OC)c1O (stereo partly drawn) | 0.271 µM (active) | 
Nc1ccn([C@@H]2O[C@H](CO)[C@@H](O)C2(F)F)c(=O)n1 | 0.215 µM (active) | 
CC(C)OC(=O)[C@H](C)N[P@](=O)(CO[C@H](C)Cn1cnc2c(N)ncnc21)Oc1ccccc1 | 0.0152 µM (active) | 
COc1ccc2cc1Oc1ccc(cc1)C[C@H]1c3c(cc4c(c3Oc3cc5c(cc3OC)CCN(C)[C@@H]5C2)OCO4)CCN1C | 1.71 µM (active) | 
COC(=O)C1=C(C)NC(C)=C(C(=O)OCC(C)C)C1c1ccccc1[N+](=O)[O-] (stereo not drawn) | 19.2 µM (active) | 
CCOc1cc2ncc(C#N)c(Nc3ccc(OCc4ccccn4)c(Cl)c3)c2cc1NC(=O)/C=C/CN(C)C |  | -18.9% [at 11.2 µM]
CC(=O)OCC1=C(C(=O)O)N2C(=O)[C@@H](NC(=O)Cc3cccs3)[C@H]2SC1 | inactive | 
C[C@]12CC[C@H](O)C[C@H]1CCC1C2CC[C@]2(C)[C@@H](c3ccc(=O)oc3)C[C@H]3O[C@]132 (stereo partly drawn) | 3.83 µM (active) | 
CCCCN=C(N)N=C(N)N | inactive | 
C=CC1(C)CC(=O)C2(O)C(C)(O1)C(OC(C)=O)C(OC(=O)CCN(C)C)C1C(C)(C)CCC(O)C12C (stereo not drawn) | inactive | 
CC(C)OC(=O)OCOP(=O)(CO[C@H](C)Cn1cnc2c(N)ncnc21)OCOC(=O)OC(C)C | 0.0192 µM (active) | 
CO[C@@]12[C@H](COC(N)=O)C3=C(C(=O)C(C)=C(N)C3=O)N1C[C@@H]1N[C@@H]12 | 0.961 µM (active) | 
CC[C@@H]([C@H](C)O)n1ncn(-c2ccc(N3CCN(c4ccc(OC[C@@H]5CO[C@@](Cn6cncn6)(c6ccc(F)cc6F)C5)cc4)CC3)cc2)c1=O | 7.64 µM (active) | 
N#CC(c1ccc(Cl)cc1)c1c(Cl)cc(-n2ncc(=O)[nH]c2=O)cc1Cl (stereo not drawn) | 7.64 µM (active) | 
COc1cc(N)c(Cl)cc1C(=O)NC1CCN(CCCOc2ccc(F)cc2)CC1OC (stereo not drawn) | 15.2 µM (active) | 
CC(=O)[C@]1(O)Cc2c(O)c3c(c(O)c2[C@@H](O[C@H]2C[C@H](N)[C@H](O)[C@H](C)O2)C1)C(=O)c1ccccc1C3=O | 2.15 µM (active) | 
CCSc1ccc2c(c1)N(CCCN1CCN(C)CC1)c1ccccc1S2 | 13.6 µM (active) | 
CN1CCC(=C2c3ccccc3CCc3sccc32)CC1 | 15.2 µM (active) | 
O=C1c2c(O)ccc(O)c2C(=O)c2c(NCCNCCO)ccc(NCCNCCO)c21 | 0.961 µM (active) | 
CCCCCCCCCCCCCC[n+]1ccc(C)cc1 | 2.41 µM (active) | 
O=C(Nc1ccc([N+](=O)[O-])cc1Cl)c1cc(Cl)ccc1O | 0.857 µM (active) | 
